Laboratory results reported in the supplement of paper PMC13392028.

System: PvIESI-1 RRM domain (Plasmodium vivax PVP01_0939900 aa 896-1203, GST fusion)
Test: RBNS R-value (6-mer enrichment in protein-bound RNA vs input library) (ratio); higher = stronger binding preference; the methods of the paper give 50 / 100 / 500 nM protein instead
Method: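 RNA Bind-n-Seq: recombinant GST-tagged IESI-1 RRM domain was incubated at room temperature with a random 40-nt in vitro transcribed RNA library at 250, 500 or 1000 nM protein. Bound RNA was pulled down on glutathione beads and sequenced. R-value is the enrichment of each 6-mer in the bound RNA relative to the input library. Each 6-mer sits inside the random 40-mer context, not as an isolated oligo. Values are replicate 1 only.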

Sequence | RBNS R-value (protein concentration: 250 nM) | RBNS R-value (protein concentration: 500 nM) | RBNS R-value (protein concentration: 1000 nM)
GUGAUG | 3.26 | 3.57 | 3.34
UGAUUG | 3.56 | 3.76 | 3.39
GCUGAU | 2.62 | 2.82 | 2.68
AAUGAU | 3.66 | 3.89 | 3.94
UUGAUG | 4.85 | 5.06 | 4.68
GACACC | 1.46 | 1.66 | 1.69
GCGAUG | 1.97 | 2.19 | 2.01
ACUGAU | 2.99 | 3.2 | 3.11
AUGAUA | 3.08 | 3.49 | 3.64
GCCCGA | 1.45 | 1.67 | 1.67
CGAUGA | 2.37 | 2.7 | 2.6
UCUGAU | 2.94 | 3.21 | 3.02
GAUUGC | 2.21 | 2.33 | 2.1
